{
  "source": "PubChem BioAssay AID686979",
  "about": "(National Center for Advancing Translational Sciences (NCATS), 2013)",
  "note": "“And” between values parts separate entries of the source, which are not always exact repeats. Identical values can stand only once. About 50,000 (12%) of roughly 420,000 compounds were called active. About 26% were inconclusive and are not listed. Calls follow the shape of the dose curve; as a rule, active = well fitted inhibition curve with a large enough effect; inconclusive = small, poorly fitted or top-dose-only effect; inactive = flat fitted curve, though single readings scatter. The sample as a whole holds a higher share of actives than the screen did. Where a structure was tested more than once in an assay, its records may differ in their call. % is scaled to controls: 0 for no effect and ±100 for the full control effect; potency is read from the fitted curve at half-maximal effect.",
  "data": [
    {"assay": "qHTS for Inhibitors of human tyrosyl-DNA phosphodiesterase 1 (TDP1): qHTS in cells in presence of CPT; also: nearly all actives have a fitted effect of over 55% in size", "conditions": "chicken DT40 Tdp1-/-;hTDP1 cells + 20 nM CPT, ATP luminescence, 48 h; series mostly up to 46.2 µM; activity change, negative = growth inhibition: at the top concentration", "procedure,_shortened": "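Chicken DT40 Tdp1-/- cells complemented with human TDP1, 400 cells/well, exposed to compounds plus 20 nM camptothecin for at least 48 h at 37 C; viability read as ATP content by CellTiter-Glo luminescence.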", "values": [
      {"smiles": "Cc1ccc(-c2cc(C(=O)Nc3nn[nH]n3)c3ccccc3n2)c(C)c1", "activity change, negative = growth inhibition": "10.7% (inactive)"},
      {"smiles": "CN(C)c1ccc(CN2CCOc3ccc(CN4CCC(O)(c5cccnc5)CC4)cc3C2)cc1", "activity change, negative = growth inhibition": "-11.9% [at 9.04 µM] (inactive)"},
      {"smiles": "CCCNC(=O)c1ccc(N2CCC3(CC2)CC(c2ccc(Cl)cc2)=NO3)c([N+](=O)[O-])c1", "Potency": "23.1 µM (active)"},
      {"smiles": "O=C1NC[C@H](CCCCN2C[C@H](Cc3ccc(O)cc3)N(CCc3ccccc3)C(=O)C2=O)N(CCc2ccccc2)C1=O", "activity change, negative = growth inhibition": "6.06% (inactive)"},
      {"smiles": "O=C(CC1Oc2ccc(Cl)cc2NC1=O)NCc1ccccc1", "note": "(centres undefined)", "activity change, negative = growth inhibition": "-14.1% (inactive)"},
      {"smiles": "Cn1c(Nc2ccccc2)cc(=O)n(C)c1=O", "activity change, negative = growth inhibition": "4.61% (inactive)"},
      {"smiles": "COC(=O)C[C@@H]1C=C[C@@H](NC(=O)c2cccnc2)[C@@H](CO)O1", "activity change, negative = growth inhibition": "2.13% (inactive)"},
      {"smiles": "CN=C1SC(CC(=O)Nc2ccc(C(=O)O)cc2)C(=O)N1C", "note": "(centres undefined)", "activity change, negative = growth inhibition": "-17.1% (inactive)"},
      {"smiles": "O=C(CCn1nnnc1CN1CCOCC1)N1CCC(c2ccccc2Cl)C1", "note": "(centres undefined)", "activity change, negative = growth inhibition": "-12.6% (inactive)"},
      {"smiles": "COc1ccc(NC(=S)N2CCC(NC(=O)c3cccc(F)c3)CC2)cc1", "activity change, negative = growth inhibition": "-22.8% (inactive)"},
      {"smiles": "Cc1ccc(C)c(N2CCN(S(=O)(=O)c3ccc4c(c3)oc(=O)n4C)CC2)c1", "activity change, negative = growth inhibition": "-18.2% (inactive)"},
      {"smiles": "COC(=O)c1sc(C(F)(F)F)c(-c2ccccc2)c1S(=O)(=O)N(C)C", "activity change, negative = growth inhibition": "3.15% (inactive)"},
      {"smiles": "O=C(O)c1ccccc1Cc1ccc(F)c2ccccc12", "activity change, negative = growth inhibition": "49.6% (inactive)"},
      {"smiles": "CCCN1C(=O)C(Cc2nc3ccccc3c(=O)n2-c2ccccc2)c2cc(C)ccc21", "note": "(centres undefined)", "Potency": "inactive and 16.4 µM (active)"},
      {"smiles": "CCOc1ccc2nc(C(=O)N3CCCC(C)C3)sc2c1", "note": "(centres undefined)", "activity change, negative = growth inhibition": "-15.4% (inactive)"},
      {"smiles": "Cc1ccc(C)c(C(C)NC(=O)C2CCCO2)c1", "note": "(centres undefined)", "activity change, negative = growth inhibition": "-22.5% (inactive)"},
      {"smiles": "CC(=O)N1CCN(c2cccc(C)c2C)CC1", "activity change, negative = growth inhibition": "4.39% (inactive)"},
      {"smiles": "O=C(OC1CCCCC1=O)c1cccc(S(=O)(=O)NCc2ccccc2)c1", "note": "(centres undefined)", "activity change, negative = growth inhibition": "-5.55% (inactive)"},
      {"smiles": "CCOc1ccc(-c2n[nH]c3c2C(c2ccccc2OC)N(c2ccc(Br)cc2)C3=O)cc1", "note": "(centres undefined)", "Potency": "16.4 µM (active)"},
      {"smiles": "O=C1[C@@H](c2ccccc2)[C@@H](c2ccccc2)N1c1cccnc1", "Potency": "16.4 µM (active)"},
      {"smiles": "COc1ccccc1N1CCN(CCCNC(=O)c2cnn(-c3ccccc3Cl)c2C2CCN(C(=O)OC(C)(C)C)CC2)CC1", "Potency": "8.2 µM (active)"},
      {"smiles": "O=C(Nc1ccccc1)N1CCC(C(=O)N2CCN(Cc3ccccc3)CC2)CC1", "activity change, negative = growth inhibition": "-23.9% (inactive)"},
      {"smiles": "O=c1[nH]c2cc(Br)ccc2n2cccc12", "activity change, negative = growth inhibition": "-22.2% (inactive)"},
      {"smiles": "COc1cc(C(=O)N2CCN(C(=O)COc3cccc(C)c3)CC2)cc(OC)c1OC", "activity change, negative = growth inhibition": "10.3% (inactive)"},
      {"smiles": "COc1cc(Br)cc2cc(S(=O)(=O)c3ccccc3)c(=O)oc12", "activity change, negative = growth inhibition": "-17.1% (inactive)"},
      {"smiles": "Cc1ccc(S(=O)(=O)NC(=O)Nc2nc(-c3ccc(F)c(F)c3)cs2)cc1", "activity change, negative = growth inhibition": "4.32% (inactive)"},
      {"smiles": "O=C(CSc1nccn1-c1cccc(F)c1)NC1CCCC1", "activity change, negative = growth inhibition": "5.14% (inactive)"},
      {"smiles": "Cc1cc2c(cc1C)N(Cc1ccccc1)C1=NCCCN12", "Potency": "13 µM (active)"},
      {"smiles": "CCOC(=O)N1CCN(CC(=O)c2c(C)[nH]c3ccccc23)CC1", "Potency": "18.4 µM (active)"},
      {"smiles": "CCOC(=O)N1CCN(C(=O)c2ccc3nc4cc(Cl)ccc4c(=O)n3c2)CC1", "activity change, negative = growth inhibition": "-27.5% (inactive)"},
      {"smiles": "CCc1ccc(OCC(O)CN2CCN(CCO)CC2)cc1", "note": "(centres undefined)", "activity change, negative = growth inhibition": "4.93% (inactive)"},
      {"smiles": "C=CCn1c(SCC(=O)NCC2CCCO2)nc2sc(C)c(C)c2c1=O", "note": "(centres undefined)", "activity change, negative = growth inhibition": "-25.8% (inactive)"},
      {"smiles": "CCCCNC(=O)CCn1nc(-c2ccc(Cl)cc2)ccc1=O", "activity change, negative = growth inhibition": "23.4% (inactive)"},
      {"smiles": "CSc1nc2c(c(=O)[nH]1)C(c1cccc(Cl)c1Cl)CC(=O)N2", "note": "(centres undefined)", "activity change, negative = growth inhibition": "5.31% (inactive)"},
      {"smiles": "CN1C=CC=C/C1=C1\\SC(=S)N(Cc2ccccc2)C1=O", "activity change, negative = growth inhibition": "-9.03% (inactive)"},
      {"smiles": "CCCN1C2CCCC1CC(NC(=O)NC13CC4CC(CC(C4)C1)C3)C2", "note": "(centres undefined)", "Potency": "16.4 µM (active)"},
      {"smiles": "CCc1cc2cc(OC)ccc2nc1SCC(=O)Nc1cc(OC)c(OC)cc1C(=O)O", "activity change, negative = growth inhibition": "-17.5% (inactive)"},
      {"smiles": "NC(=O)N/N=C\\c1cccs1", "activity change, negative = growth inhibition": "-2.34% (inactive)"},
      {"smiles": "COC(=O)c1ccc(NCC(=O)c2ccccc2)cc1", "activity change, negative = growth inhibition": "-1.26% (inactive)"},
      {"smiles": "CCn1c(CC(=O)Nc2ccccc2C)nnc1SCC(=O)NC1=NCCS1", "activity change, negative = growth inhibition": "-4.53% (inactive)"},
      {"smiles": "O=c1c2ccccc2ncn1/N=C/c1ccccc1", "activity change, negative = growth inhibition": "-6.74% (inactive)"},
      {"smiles": "Cc1oc2ncn(CC(C)C)c(=O)c2c1C(=O)N1CCN(c2ccccc2F)CC1", "activity change, negative = growth inhibition": "3.61% (inactive)"},
      {"smiles": "O=C1CC(N2CCN(c3ccc(F)cc3)CC2)C(=O)N1c1ccccc1", "note": "(centres undefined)", "activity change, negative = growth inhibition": "-10.3% (inactive)"},
      {"smiles": "Cc1ccc(S(=O)(=O)/N=C(\\N)c2ccc(F)cc2)cc1", "activity change, negative = growth inhibition": "7.94% (inactive)"},
      {"smiles": "CC(C)C1=CC2=CC[C@H]3[C@](C)(C(=O)O)CCC[C@]3(C)C2CC1", "note": "(some centres undefined)", "activity change, negative = growth inhibition": "26.1% [at 9.04 µM] (inactive)"},
      {"smiles": "CC(O)c1nc2c(c(=O)n(C)c(=O)n2C)n1C", "note": "(centres undefined)", "activity change, negative = growth inhibition": "5.09% (inactive)"},
      {"smiles": "O=c1c(/C=N/O)coc2ccc(Cl)cc12", "activity change, negative = growth inhibition": "14.6% (inactive)"},
      {"smiles": "O=C(CSc1ncccn1)NCCc1ccccc1", "activity change, negative = growth inhibition": "-27.8% (inactive)"},
      {"smiles": "CCCCOc1ccc(C(=O)Nc2cccc(-c3nc4ccccc4o3)c2C)cc1", "activity change, negative = growth inhibition": "-29.3% (inactive)"},
      {"smiles": "Cc1cc(NC(=O)CSC2=NS(=O)(=O)c3cc(Cl)ccc3N2)no1", "activity change, negative = growth inhibition": "18.3% (inactive)"},
      {"smiles": "COc1ccc(S(=O)(=O)N(C)C[C@H]2OCc3cnnn3CCCC(=O)N([C@H](C)CO)C[C@H]2C)cc1", "activity change, negative = growth inhibition": "-22.7% (inactive)"},
      {"smiles": "Cc1ccc(S(=O)(=O)c2cc3c(=O)n4cccc(C)c4nc3n(CCc3ccccc3)c2=N)cc1C", "activity change, negative = growth inhibition": "0.286% (inactive)"},
      {"smiles": "COc1cc(CNC(=O)c2cc3n(n2)CCCN(Cc2cccc(F)c2)C3=O)cc(OC)c1OC", "Potency": "16.4 µM (active)"},
      {"smiles": "Cn1c2c(c(=O)n(C)c1=O)C(c1cccc(F)c1)C(C#N)=C(N)O2", "note": "(centres undefined)", "activity change, negative = growth inhibition": "12.8% (inactive)"},
      {"smiles": "O=C(CSc1ncn[nH]1)NCc1ccc2c(c1)OCO2", "activity change, negative = growth inhibition": "11.8% (inactive)"},
      {"smiles": "Oc1ccc2ccccc2c1N=Nc1nccs1", "Potency": "1.16 µM (active)"},
      {"smiles": "CCCNC(=O)C1(C)CCN(Cc2csc(-c3ccc(Cl)cc3)n2)C1", "note": "(centres undefined)", "Potency": "23.1 µM (active)"},
      {"smiles": "Cc1cc(C)nc(SCc2cn3c(C)cc(C)nc3n2)n1", "activity change, negative = growth inhibition": "14.4% (inactive)"},
      {"smiles": "Cc1ccc(/C=C2\\SC(=S)N(CCC(=O)Nc3ccc(O)cc3)C2=O)cc1", "activity change, negative = growth inhibition": "12% (inactive)"},
      {"smiles": "COc1ccc2c(c1)C(=C(C#N)C#N)C(=O)N2CCc1ccccc1", "Potency": "3.66 µM (active)"},
      {"smiles": "COC(=O)c1c(NC(=O)c2ccccc2F)sc2c1C(C(=O)OC)CC2", "note": "(centres undefined)", "activity change, negative = growth inhibition": "-29% (inactive)"},
      {"smiles": "Oc1c(C(c2ccc(F)cc2)N2CCN(Cc3ccccc3)CC2)sc2nc(-c3ccco3)nn12", "note": "(centres undefined)", "activity change, negative = growth inhibition": "-26.3% (inactive)"},
      {"smiles": "O=C1/C(=C\\c2ccc([N+](=O)[O-])cc2)CS(=O)(=O)C/C1=C/c1ccc([N+](=O)[O-])cc1", "Potency": "0.0259 µM (active)"},
      {"smiles": "O=C(Nc1cccc(Cl)c1)OCc1ccccn1", "activity change, negative = growth inhibition": "-0.874% (inactive)"}
    ]}
  ]
}
